# Test results: PubChem BioAssay (NCI)
# The panel holds about 79,000 compounds, 15% with a hit somewhere; the sample as a whole holds those more often. Unmarked numbers belong to inactive results. Active and inactive are the calls of the source. Cut-off read from the data, not from the text of the source: active = growth inhibition above about 70%; inactive = the rest.
# What was measured:
# [1] = NCI Yeast Anticancer Drug Screen. Data for the rad50 strain (AID 155);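 note: 0% = growth of vehicle-only cultures of the same strain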; details: S. cerevisiae rad50 strain growth inhibition; at 50.0 µM; hits give high values
# How it was run: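 A DNA repair-deficient yeast mutant serves as the test organism; compound-induced growth inhibition is calculated against vehicle-treated cells.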
# [2] = NCI Yeast Anticancer Drug Screen. Data for the mec2-1 strain (AID 157); details: S. cerevisiae mec2-1 strain, at 50.0 µM, hits give high values
# How it was run: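 Readout is yeast growth inhibition, normalised to vehicle-treated controls, in the mec2-1 strain exposed to compound.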
# [3] = NCI Yeast Anticancer Drug Screen. Data for the sgs1 mgt1 strain (AID 161);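 note: 0% = growth of cultures given vehicle only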; details: S. cerevisiae sgs1 mgt1 strain, at 50.0 µM, hits give high values
# How it was run: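 This yeast growth screen uses a strain with defined DNA-repair lesions; compound-treated growth is compared with vehicle-treated growth.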
# [4] = NCI Yeast Anticancer Drug Screen. Data for the cln2 rad14 strain (AID 165);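 note: 0% = growth equal to vehicle treated cultures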; details: S. cerevisiae cln2 rad14 strain, at 50.0 µM, hits give high values
# How it was run: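 Relative to vehicle controls, growth inhibition of compound-treated cln2 rad14 yeast was recorded.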
# [5] = NCI Yeast Anticancer Drug Screen. Data for the bub3 strain (AID 167); details: S. cerevisiae bub3 mutant strain, at 50.0 µM, hits give high values
# How it was run: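 Inhibition values come from growth of compound-treated mutant yeast normalised to vehicle-treated controls.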
# [6] = NCI Yeast Anticancer Drug Screen. Data for the mlh1 rad18 strain (AID 175); details: S. cerevisiae mlh1 rad18 strain growth inhibition; at 50.0 µM; hits give high values
# How it was run: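 Test agents were incubated with a yeast strain of defined genotype (DNA damage repair defect). Inhibition of growth was derived by comparison with vehicle-exposed cultures.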
Compound,growth inhibition [1] [%],growth inhibition [2] [%],growth inhibition [3] [%],growth inhibition [4] [%],growth inhibition [5] [%],growth inhibition [6]
O=C(O)/C=C/c1ccc2c(c1)CCC2,28.6,18.1,48.4,23.8,50.6,
OCCN1CCOCC1,31.9,-2.05,1.4,24.9,7,
S=C(Nc1ccccc1)N1CCCCC1,-2.8,1.25,-10.2,-39.3,2.4,
Cc1ccccc1N=C(c1ccccc1)C1C(=O)c2ccccc2C1=O,-20.6,19.4,42.2,29,49.2,
O=C(O)/C=C/C(=O)NCc1ccccc1,34.6,42.6,48,1.4,44.4,
NC(=O)c1ccc(N=C(N)N=C(N)N)cc1,7.3,-15.6,-20,-36.2,,
C/C(=C\c1ccc([N+](=O)[O-])cc1)C(=O)O,23.6,23.1,19.2,12.2,31.4,
COc1cc(C(N)=O)cc(OC)c1OC,2.9,-9.5,-0.35,4.9,4.95,
CCN(CC)c1ccc2nc3ccc(=[N+](CC)CC)cc-3oc2c1,-213,-192,-187,-165,-246,
COc1cccc(O)c1O,3.45,9.4,1.2,16.9,9.95,
O=C(O)c1ccc(S(=O)(=O)O)cc1,8.55,11.8,0.45,-12.4,,
CCOC(=O)c1[nH]c(C)c(C(=O)O)c1C,-4.45,-26.3,0.2,-24.9,,
COc1ccc(Oc2c(I)cc(CC(NC(C)=O)C(=O)O)cc2I)cc1 (centres undefined),43.1,40.5,38.7,51.5,,
Cc1ccccc1C1N=C2Oc3ccccc3C=C2C(=O)N1 (centres undefined),10.7,-11.8,0.6,-9.55,-17.4,
CC1(C)N=C(N)N=C(N)N1c1cccc(Br)c1,-14.3,-14.4,-13.1,7.15,-0.95,
O=C1c2ccccc2C(=O)c2c1ccc(C(=O)O)c2[N+](=O)[O-],29.4,16.6,32.2,31.8,19.7,
C#CCSc1nnnn1-c1ccc(Br)c(C)c1,14.8,1.3,34.5,22.3,32.6,7.1%
CC(=O)OCC1CCCO1 (centres undefined),-24.9,-9.45,-21.1,-44.1,19.6,-32%
COc1cc2cc(c1Cl)N(C)C(=O)C[C@H](OC(=O)[C@H](C)N(C)C(C)=O)[C@]1(C)O[C@H]1[C@H](C)[C@@H]1C[C@@](O)(NC(=O)O1)[C@H](OC)C=C/C=C(\C)C2,12.1,-11.4,6.55,14.1,5.9,25.3%
CCOC(=O)c1coc(C(=O)OCC)c1C(=O)OCC,-4.95,-18.1,5.25,-3.05,4.6,
CNC(=O)c1ccccc1CC1(O)c2ccccc2Oc2ccccc21,0.4,-13.5,9.05,0.7,-9.25,
Oc1ccc2c(c1)OCC1(O)Cc3cc(O)c(O)cc3C21 (centres undefined),3.9,-2.4,10.3,3.6,9.75,-3.8%
CC(=Nc1ccccc1)C1=C(O)C(Cc2cccc(F)c2)NC1=O (centres undefined),5.3,4.35,13.6,2.3,-2.5,-22%

Compound,growth inhibition [1] [%],growth inhibition [2] [%],growth inhibition [3] [%],growth inhibition [4] [%],growth inhibition [5] [%],growth inhibition [6]
CN(C)c1nc2c([nH]1)c(=O)n(C)c(=O)n2C,22.4,-15.2,2.2,5.2,-10.1,5.45%
Cc1cc(C(C)(C)C)cc(C)c1Br,-1.85,-0.85,-9.25,-15.3,0.15,-1.65%
O=[N+]([O-])c1ccc(Sc2ccncn2)c([N+](=O)[O-])c1,24.7,16.6,8.9,-5.55,-12.3,
O=C(Cc1nc2ccc([N+](=O)[O-])cc2nc1CC(=O)c1ccccc1)c1ccccc1,-2.4,9.35,-10.5,2.75,13.2,-1.1%
CC(=O)N(C)c1ccc([N+](=O)[O-])cc1,21.8,-5.6,21.2,26.2,24.4,
Cc1cccc(C(=O)N(C(C)C)C(C)C)c1,-0.9,-4.95,-4.25,-50.8,26.2,
S=c1sc2ccccc2n1CN1CCCCC1,7.7,14.8,45,10.6,,
O=C(O)CCCCNC(=O)c1ccccc1,19.6,-14.4,3.25,12.3,-4.8,
Cc1ccc(C(=O)NC2c3ccccc3Oc3ccccc32)cc1,-0.25,-7.7,4.65,-12,6.85,
CC(C)=NNC(N)=S,2.45,-9.4,-23.9,-22.8,2.35,-3.95%
CN(C)c1ccc(CNC(C(=O)c2ccccc2)c2ccccc2)cc1 (centres undefined),-31,-5.35,-15.6,-17.4,8.3,
CC1(C(=O)O)NC(C(=O)O)Cc2c1[nH]c1ccccc21 (centres undefined),26.5,-13.2,3.15,3.65,32.4,
CC(C)=CC(=O)OC(=O)C=C(C)C,-25.3,-48.4,-21.2,1.8,-36.6,-8.65%
COc1cc(C2c3cc4c(cc3C3OC(=O)C2C3CO)OCO4)cc(OC)c1OC (centres undefined),-7.4,-9.95,-14.5,6.25,-19.5,
C=CC[N+](C)(C)C,6.75,-27.9,5.75,7.7,14.2,
CCOC(=O)C/C(C)=N\O,4.05,-11.3,7.9,8.45,9.15,2.4%
Clc1ccc(-c2n[nH]c3c2Cc2ccccc2-3)cc1Cl,-5.1,-10.8,16.4,16.4,11.8,7.45%
N#CC1(Nc2ccc3c4c(cccc24)CC3)CCCCC1,0.8,7.2,15.1,16,26.2,12.5%
OCC(O)C(O)C(O)C(O)/C=N/O (centres undefined),1.4,0.7,-6.4,-6.7,-1.1,3.65%
COCCOCCCl,10,-19.3,-12.5,-7.95,-6.5,-6.7%
CCN(CC)C(=O)/C=C(/C)c1ccccc1,-12.6,-2.65,-22.2,-6.95,4.25,-29.8%
O=C(O)COCC(=O)O,34.1,-15.2,-11.4,-53.2,5.85,4.75%
O=c1cc(-c2ccccc2)oc2c1ccc1ccccc12,11,34.1,21.9,-90.3,52.5,38.5%

Compound,growth inhibition [1] [%],growth inhibition [2] [%],growth inhibition [3] [%],growth inhibition [4] [%],growth inhibition [5] [%],growth inhibition [6]
Cc1ccc(S(=O)(=O)O)c(C)c1,19.3,-4.35,14.4,19.9,-0.9,23.8%
COC(=O)/C=C1\Sc2cc(F)ccc2NC1=O,-12.9,2.45,13.9,-44.2,-8.5,-6.55%
CC(=O)c1c[nH]c2ccccc12,-6.8,-9.85,-19.6,-53.2,-2.25,9.15%
CC(=O)OC(C(=O)O)c1ccccc1 (centres undefined),15.9,-12.1,0.25,13.8,-8,23.5%
O=S(=O)(O)C(Nc1ccccc1)c1ccccc1 (centres undefined),-4.35,-27.7,9.5,-0.25,16,-11.6%
O=[N+]([O-])c1ccc(/C=C/C=C/c2ccccc2)c(Cl)c1,-8.75,-18.3,-3.4,-45.1,-4.85,-11.4%
Cc1cc2ccccc2c(O)c1C#N,32.5,17.9,6.3,-4.3,1.3,48.9%
C=CCNc1nnc(C)s1,14.9,19.7,-21.6,-16.2,-15,-5.35%
Cc1cc2nc(CC(=O)c3ccccc3)c(=O)[nH]c2cc1C,15.7,0.95,13.3,9.4,-15.7,31.3%
Nc1ccc(N=Nc2ccc(S(=O)(=O)O)cc2)c2ccccc12,-0.3,3.15,-22.4,-25.9,1.75,9.05%
Cc1ccncc1C(N)=O,-1.4,-2.8,-9.55,-0.85,-11,3.3%
Oc1ccccc1O,11.7,6.7,8.85,-11.7,-1.6,8.25%
C#CC(C)(O)c1ccc(Cl)cc1 (centres undefined),14.4,-2.15,8.7,-7.35,-26.4,2.65%
CC1(C)Nc2cccc3c(N=Nc4ccc(N=Nc5ccccc5)c5ccccc45)ccc(c23)N1,-50.5,-38.1,-27,-2.2,-5.2,-74.6%
Cc1ccc(CCCC(=O)O)c(C)c1,6.5,-0.25,22.1,1.45,28.9,45.6%
CC1SC(N)=NC1=O (centres undefined),12.8,-6.7,0.25,-2.15,-7.5,2.55%
O=C(c1ccccc1)C1CCC1,22.6,-5.25,10.2,-17.5,7.95,6.75%
COc1cc(CCN=Cc2ccccc2O)c([N+](=O)[O-])cc1OC,-3.6,-10.5,16.1,11.7,-7.05,-2.35%
O=[N+]([O-])c1ccc(CO)cc1,0.15,0.35,8.85,6.75,22.1,4.1%
Cc1c(C(=O)O)c(=O)n(-c2ccccc2)n1C,3.1,-10.2,-8.75,11,-16.9,13.6%
OC1CCCc2ccccc21 (centres undefined),17.6,17.4,13.6,-17.9,0.85,20.2%
CCOc1ccc2[nH]c(=S)sc2c1,35.5,12.9,29.9,15.5,-1.5,21.4%
COc1cc(OC)c2ccc(=O)oc2c1,27.2,8.4,16.1,6.75,38.5,24.1%

Compound,growth inhibition [1] [%],growth inhibition [2] [%],growth inhibition [3] [%],growth inhibition [4] [%],growth inhibition [5] [%],growth inhibition [6]
NC(CSC(c1ccccc1)(c1ccccc1)c1ccccc1)C(=O)O (centres undefined),1.4,-18.8,-28.9,20.8,-8.25,-42.2%
Cc1nc2ccccc2c(C(=O)O)c1O,9.45,-10.2,1.5,6.65,11.1,19.9%
CC(C)OC(=O)c1cc(NC(=S)OC(C)C)ccc1Cl,3.95,10.2,22.9,15.3,32.5,85.1% (active)
c1ccc(Sc2ccccc2)cc1,-4.6,10.5,-8.5,-63.6,-7.95,0.85%
COc1ncnc2c1cnn2C,7.6,3.6,13.3,-35.1,-3.85,2.9%
O=C(CCl)N1CCN(C/C=C/c2ccccc2)CC1,8.15,-0.05,19.1,-3.95,39.9,28.5%
CS(=O)CC1=NC(=N)N=C1CS(C)=O (centres undefined),-9.75,-11.2,12.1,-22.1,2.85,5.75%
Nc1ncnc2[nH]ncc12,-0.9,25.5,37,-2.6,4.7,14.1%
CCCCCCCO,-11,-17.9,-28.8,2.25,-14.7,-11.9%
O=[N+]([O-])c1cccc(N=Nc2ccc(O)cc2O)c1,30.6,-5.65,65.5,15.6,4.2,20.6%
CCc1ccc(/C(C#N)=C/C=C/c2ccccc2)cc1,8.9,-12.2,20.6,-2.9,38,14.7%
NC(=S)NN=C1CCCC1,2.2,-5.8,4.75,-19.6,-2.45,7.75%
N#C/C(=C\c1cc(O)c(O)c(O)c1)C(N)=O,29.8,-14.8,24.6,2.6,25.7,35.5%
CC(=O)Nc1cccc(NC(C)=O)n1,6.25,10.8,1.25,-5,7.8,6.1%
CC1(C)N=C(N)N=C(N)N1c1ccc(Cl)cc1,19.7,3.35,0.4,-20.2,3.85,35.7%
CC12CC3CC1C(C(=O)O2)C3C(=O)O (centres undefined),-20.6,-27.5,-25.8,5.85,-7.2,-8.8%
O=c1[nH]cc(Cl)cc1O,-0.15,-3.3,-1.35,-40.9,13.2,4.9%
CC(=O)OC(OC(C)=O)C1CCCO1 (centres undefined),-5.75,-21.6,-2.1,17.1,-2.95,1.1%
C[N+](C)(C)C(=O)c1ccccc1,21.6,21.4,22.1,11.1,-1.15,46.6%
O=C(O)c1cccc([N+](=O)[O-])c1,-28,-8,-21.8,-27.1,-23.1,-27.4%
C=C[Si](OC(C)=O)(OC(C)=O)OC(C)=O,27.2,-13.2,0.85,14.7,13.7,1.65%
CC(C)CCCC(=O)O,-9.7,-7.5,-1.25,27.8,-2.95,-13.8%
O=C(Cc1ccc(OCc2ccccc2)cc1)NCc1ccc2c(c1)OCO2,3.2,-5.5,-1.2,-10.8,17.5,-9.5%
